Only some compounds are listed: those with a hit (about 2.6% of all), similar ones and a draw of the others.
PHOSPHO1 inh – inhibitors of human PHOSPHO1 phosphatase | recombinant PHOSPHO1, absorbance phosphatase assay | inhibition, % at 13.3 µM | hit rate 1.1% among 290,000 | Q8TCT1; in the data active = inhibition above about 60%
Target sequence (Q8TCT1 whole entry, looked up): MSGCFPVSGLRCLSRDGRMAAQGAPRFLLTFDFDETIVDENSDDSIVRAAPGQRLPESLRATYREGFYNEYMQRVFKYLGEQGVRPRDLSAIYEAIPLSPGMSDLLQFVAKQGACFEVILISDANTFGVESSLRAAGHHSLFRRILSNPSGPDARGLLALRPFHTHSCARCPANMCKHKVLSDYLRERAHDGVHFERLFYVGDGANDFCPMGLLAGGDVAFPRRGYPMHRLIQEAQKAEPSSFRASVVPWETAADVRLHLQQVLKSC
PABP polyA inh – blocks human PABP binding to poly(A) RNA; P11940; fluorescence polarization; calls only at 35 µM; hit rate 1% among 290,000; AID 2014;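 also: calls also rest on retests at 20 µM and on dose response follow-up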
APOBEC3A inh – blocks human APOBEC3A ssDNA deamination; P31941; recombinant A3A, FAM/TAMRA ssDNA deamination fluorescence; inhibition, % at 20 µM; hit rate 0.41% among 330,000;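 active = at least 40% inhibition at 20 µM here, with at most 30% in a related deaminase screen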;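 also: plate controls were A3A with DMSO for no effect and wells lacking A3A enzyme for full effect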
Target sequence (P31941 whole entry, looked up): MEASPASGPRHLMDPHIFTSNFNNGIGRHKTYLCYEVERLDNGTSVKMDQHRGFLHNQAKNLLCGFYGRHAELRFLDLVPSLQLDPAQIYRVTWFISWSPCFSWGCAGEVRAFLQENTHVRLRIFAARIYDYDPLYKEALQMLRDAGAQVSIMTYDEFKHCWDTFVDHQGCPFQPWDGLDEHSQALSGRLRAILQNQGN
APOBEC3G inh – inhibitors of human APOBEC3G DNA deaminase; Q9HC16; recombinant A3G, ssDNA deamination FAM/TAMRA fluorescence; inhibition, % at 20 µM; hit rate 0.28% among 330,000; AID 493012;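 active = inhibition of at least 40% at 20 µM, with no more than 30% in the related APOBEC3A deaminase screen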;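 also: plate controls were DMSO wells with A3G for no effect and wells lacking A3G enzyme for full effect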
MLLE-PAM2 inh – inhibitors of microRNA-mediated deadenylation, human PABP1 MLLE binding | P11940 | GST-MLLE / FITC-PAM2 fluorescence polarization | inhibition, % at 20 µM | hit rate 0.36% among 360,000; in the data active = inhibition above about 35%, passing the limit was not always enough;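 also: plate controls were DMSO wells with GST-MLLE for no effect and wells lacking GST-MLLE protein for full effect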
eIF4H FP inh – inhibitors of RNA binding by human eIF4H | inhibition, % at 35 µM | Q15056 | hit rate 0.94% among 290,000 | eIF4H fluorescence polarization binding assay;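 also: calls also rest on retests at 20 µM and on dose response follow-up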
Numbers without * were called inactive; i = inactive; ? = inconclusive; nt = no result given; + = active, no number. Unless noted, no rule for the calls is given here.

SMILES	PHOSPHO1 inh	PABP polyA inh	APOBEC3A inh	APOBEC3G inh	MLLE-PAM2 inh	eIF4H FP inh
Nc1c(/C=C2/C=CC(=O)C(O)=C2)c(=O)nc2sc(CC(=O)N3CCCCC3)nn12	-2	+	56	48	-50	69*
c1ccc2[nH]c(SN3CCOCC3)nc2c1	102*	i	nt	nt	nt	7
S=c1c2c(nc3nc[nH]n13)CCC2	93*	i	-1	-8	-126	2
CN1CCN(C(=O)CCN2C(=O)/C(=C\c3ccc(Cl)cc3Cl)SC2=S)CC1	84*	i	0	-6	31	-4
CCc1ccc(CNC(=O)C2CCN(S(=O)(=O)N3CCCCC3)CC2)cc1	nt	nt	nt	nt	20	nt
CN(C(=O)c1cccc(COc2ccc(Cl)cc2Cl)c1)c1ccccc1	-5	+	nt	nt	-2	-9
CCCCn1c(N)c(N(CC(C)C)C(=O)CSc2ccc3c(c2)OCCO3)c(=O)[nH]c1=O	nt	nt	-3	-5	29	nt
CC(=O)c1ccc(N2CCN(C(=O)C3CCN(S(=O)(=O)c4cccs4)CC3)CC2)cc1	32	i	1	-7	7	-4
c1cncc(-c2nc3cc(Cc4ccc5oc(-c6cccnc6)nc5c4)ccc3o2)c1	-1	i	nt	nt	nt	3
O=C(NC(=S)Nc1ccccc1)c1cncc(C#Cc2ccccc2)c1	6	i	2	5	40*	-5
COc1cc(/C=c2\sc3nc(-c4ccncc4)nn3c2=O)ccc1OC(C)=O	87*	i	nt	nt	nt	-8
Cc1cc2cc(CNC(=O)c3ccc4c(c3)OCO4)ccc2n1C	-14	+	4	1	56*	61*
Cn1ccnc1SCC(=O)NC1CCCCC1	62*	i	-16	-6	21	2
O=C(CSc1ccc(-c2ccco2)nn1)NCc1ccccc1	2	+	6	-3	32	97*
CN(C(=O)Cn1c(=O)oc2ccccc21)C1CCCCC1	nt	nt	-1	0	10	nt
CCOC(=O)N1CCC(N(CCN(C)C)C(=S)Nc2ccccc2OC)CC1	-10	i	5	-4	18	-3
N#CC(C#N)=Cc1cccn1-c1ccc(S(N)(=O)=O)cc1	1	+	3	1	9	0.5*
CN(C=[N+](C)C)c1cccc2c1C(=O)c1ccccc1C2=O	-6	i	-1	-5	86*	?
CC1(OC(=O)c2cccs2)C(=O)C=C2C=C3CCCN3C=C2C1=O (stereo not given)	18	+	80	67	0	95*
C=CCN1CN(S(=O)(=O)c2cccs2)c2nc3ccccc3nc21	-34	+	1	-5	-15	82*
O=C(O)c1cccc(-n2cccc2/C=C2/SC(=O)N(CC(=O)N3CCCC3)C2=O)c1	4	+	64	37	2	90*
COc1ccc(-c2ccc(C(=O)Nc3cccc(N(C)C)c3)c3occc23)c(C)c1	nt	nt	nt	nt	-1	nt
COc1cc(-c2nc(S(=O)(=O)c3ccc(C)cc3)c(N3CCOCC3)o2)cc(OC)c1OC	3	i	-2	-3	40*	-4
O=S1(=O)N=C(c2ccccc2)C=C(c2ccccc2)N1	nt	nt	2	1	-9	nt
Cc1cccc(N2CSC3=C(C#N)C(c4ccc(C)o4)CC(=O)N3C2)c1 (stereo not given)	76*	+	36	66	nt	98*
SMILES	PHOSPHO1 inh	PABP polyA inh	APOBEC3A inh	APOBEC3G inh	MLLE-PAM2 inh	eIF4H FP inh
CCOc1ncccc1C(=O)OCc1ccccc1	14	i	1	-1	-7	1
Cc1ccc(C(=O)Nc2ccccc2N2CCCC2)cc1	-6	+	-1	-10	-1	83*
C=CC[C@@H](CC(=O)NCCO)C(=O)N[C@@H](COC(=O)[C@@H](CC=C)CC(=O)OC(C)(C)C)Cc1c[nH]c2ccccc12	nt	nt	-3	-10	-6	nt
CCOc1ccc(Nc2ncnc3c2nnn3Cc2ccccc2)cc1	60*	i	-1	-3	-1	-3
CCc1ccccc1NC(=O)C1CCCN(c2ncnc3onc(-c4ccc(F)cc4)c23)C1 (stereo not given)	43	i	-1	-6	2	4
CCc1ccc(NC(=S)NCC2CCCN2CC)cc1 (stereo not given)	-10	i	1	-2	-8	-9
COc1ccc2c(CC(=O)Nc3ccc(OC)c(S(=O)(=O)N4CCOCC4)c3)coc2c1	7	i	-2	-5	-5	-4
NC(=O)CC(NC(=O)Cc1cccc2ccccc12)c1ccc(NCCOc2ccccc2)c([N+](=O)[O-])c1 (stereo not given)	20	i	-7	-12	-18	-7
Oc1ccc(CN2CCN(c3ccccc3)CC2)c2cccnc12	-3	i	-3	-6	20	1
CCC(=O)N1CCc2cc(S(=O)(=O)N3CCN(c4ccccc4)CC3)ccc21	17	i	-2	-4	5	-10
Cc1cc2nc(-c3cccnc3SCC(=O)NCc3ccco3)[nH]c2cc1C	nt	nt	3	-6	-2	nt
CC(Oc1ccccc1)C(=O)N1CCN(c2ccc(N3CCCCC3)nn2)CC1 (stereo not given)	nt	nt	0	-1	-17	nt
O=C(O)CSc1nnc(-c2cccc(S(=O)(=O)N3CCOCC3)c2)n1-c1ccc(F)cc1	nt	nt	-6	-9	-12	nt
O=[N+]([O-])c1cc(CN2CCN(c3cccc(C(F)(F)F)c3)CC2)c2cccnc2c1O	-30	i	7	7	nt	47
O=C(NCC(=O)N1CCCC1)NN=Cc1ccccc1O	nt	nt	nt	nt	-11	nt
COc1ccccc1-c1nc2s/c(=C\c3cccs3)c(=O)n2n1	-14	i	2	-5	-1	5
Nc1nc(-c2ccco2)cs1	93*	+	-1	-5	-5	79*
COCCCNc1nc(=S)[nH]c2cc(OC)c(OC)cc12	82*	i	-2	-3	-65	-2
COc1ccc(C(=O)OCCc2ccc(O)cc2)cc1	4	i	0	-2	16	7
CCOc1ccccc1NC(=O)Nc1ccc(OC)nc1	29	+	nt	nt	48*	68
Cc1ccc(S(=O)(=O)Nc2cc(Cl)c(O)c3ncccc23)cc1	19	i	-5	4	41*	18
CCn1c(SCc2nc3ccccc3c(=O)[nH]2)nnc1C(C)NC(=O)c1ccccc1 (stereo not given)	-1	i	-3	-6	-14	-7
CC/C(=N\Nc1ccc([N+](=O)[O-])cc1)c1ccccc1	-4	+	4	-7	-74	61
O=C(CSc1nc(=O)n2ccccc2n1)N1CCN(c2ccccc2)CC1	nt	nt	-7	-8	13	nt

Bioassay records: PubChem BioAssay, Sanford-Burnham Center for Chemical Genomics
